The list is not random: actives were taken first. Their share in the collection is about 19%.
HT1080 IDH1KD tx = toxicity to HT-1080 IDH1 knockdown cells (counter line). HT-1080 IDH1 knockdown viability, ATP luminescence, 48 h. 360,000 compounds, 2% hits. Potency, µM (titrated, usually from 46.1 µM), for inactives: at the top dose activity, negative = toxicity, actives largely listed as cytotoxic;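 also: potency is read from the fitted curve at half-maximal effect; 0% = DMSO wells and -100% = cell-free medium wells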
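Knockdown cells (IDH1KD HT-1080) received compounds 2 h after plating at 750 cells/well and were kept 48 h at 37 °C in 5% FBS RPMI. A CellTiter-Glo luminescence read gave % activity for curve fitting.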
TDP1 cell noCPT = qHTS for Inhibitors of human tyrosyl-DNA phosphodiesterase 1 (TDP1): qHTS in cells in absence of CPT; DT40 Tdp1-/- hTDP1 cells, no CPT, ATP luminescence, 48 h; Potency, µM (titrated, usually from 46.2 µM), without a hit: at the top dose activity change, negative = growth inhibition, usual class: inhibitors; 420,000 compounds, 15% hits; also: potency is read from the fitted curve at half-maximal effect; nearly all actives have a fitted effect of over 55% in size
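Luminescent ATP content (CellTiter-Glo) served as the growth readout. Knockout chicken DT40 cells expressing human TDP1 were exposed to compounds without camptothecin for a minimum 48 hr at 37 °C.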
IL-1B inflam inh = inhibitors of inflammasome signaling (IL-1 beta secretion); 360,000 compounds, 4.7% hits; THP-1 LPS/ATP IL-1B secretion, AlphaLISA, 16 h; hits give low values; activity change, % at 57.5 µM; AID 743279; in the data active = activity change below about -50%; inconclusive = mostly about -30% to -49%
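THP-1 cells pretreated 1 hr with compounds (up to 57.5 uM final), then stimulated with LPS (250 ng/mL final) plus ATP (1.25 mM final); secreted IL-1B measured by AlphaLISA after 16 hr, decreased signal indicating inhibition.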
uPA surface inh = cell surface uPA generation inhibition; cell surface uPA generation assay, qHTS; Potency, µM (doses to about 38.3 µM), for inactives: at the highest dose activity change, negative = inhibition, most hits filed as inhibitors; 330,000 compounds, 0.31% hits; AID 540303; active = well fitted inhibition curve with a large enough effect; inconclusive = small, poorly fitted or top-dose-only effect; inactive = no such curve, though single readings can be large or run the other way; tested in mouse RAW 264.7 cells; also: potency is read from the fitted curve at half-maximal effect; nearly all actives have a fitted effect of over 55% in size
DT40 TDP1 CPT = growth inhibition of DT40 Tdp1-/-;hTDP1 cells with camptothecin (screen for TDP1 inhibitors); chicken DT40 Tdp1-/-;hTDP1 cells + 20 nM CPT, ATP luminescence, 48 h; 420,000 compounds, 12% hits; Potency, µM (highest dose often 46.2 µM), without a hit: at the top dose activity change, negative = growth inhibition, most hits filed as inhibitors; also: potency is read from the fitted curve at half-maximal effect; nearly all actives have a fitted effect of over 55% in size
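Chicken DT40 Tdp1-/- cells complemented with human TDP1, 400 cells/well, exposed to compounds plus 20 nM camptothecin for at least 48 h at 37 C; viability read as ATP content by CellTiter-Glo luminescence.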
HT1080-NT tox = kills 2HG-producing HT-1080-NT fibrosarcoma cells | HT-1080-NT fibrosarcoma viability, CellTiter-Glo ATP luminescence, 48 h | Potency, µM (highest dose often 46.1 µM), inactives show top-dose activity, negative = less viability, usual class: cytotoxic | 360,000 compounds, 1.6% hits | AID 686970;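 also: NT is the 2HG producing partner of a matched IDH1 knockdown line; potency is read from the fitted curve at half-maximal effect; 0% = DMSO-treated cells and -100% = media-only wells without cells; nearly all actives have a fitted effect of over 55% in size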
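Compounds were tested in concentration-response format on HT-1080-NT cells for 48 hours at 37 degrees C. Cell viability came from CellTiter-Glo luminescence; curves were classified by r2, response magnitude and activity.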
An asterisk follows results filed as active; i = inactive; ? = inconclusive; . = no result shown; [ ] = remark or other dose. Unless noted, calls follow the shape of the dose curve; as a rule, active = well fitted curve in the direction sought with a large enough effect; inconclusive = small, poorly fitted or top-dose-only effect, or another doubt; inactive = no such curve, though single readings can be large; an effect the other way counts as inactive or inconclusive. Unless noted, % is scaled to controls: 0 for no effect and ±100 for the full control effect.

SMILES	HT1080 IDH1KD tx	TDP1 cell noCPT	IL-1B inflam inh	uPA surface inh	DT40 TDP1 CPT	HT1080-NT tox
CC(=O)N1CCc2cc(S(=O)(=O)NC3CCCc4ccccc43)ccc21 (configuration not stated)	-29%	14µM*	20	1%	13µM*	-16%
Cc1cc(C(=O)CN2C(=O)C(=O)N(CCC3=CCCCC3)C2=O)c(C)n1C	-2%	?	-8	3%	?	-4%
NC(=O)c1nc(Nc2ccccc2)sc1NC(=O)c1ccccc1Br	.	21µM*	.	.	?	.
CC1(C(=O)NCc2cccc3ccccc23)CCN1Cc1ccccc1OC(F)F (configuration not stated)	?	15µM*	?	.	21µM*	?
O=[N+]([O-])C(=C1Nc2ccccc2N1)C(Cl)=C(Cl)Cl	-2%	?	0	?	?	0%
CCN(CC)c1ccc(/C=N/NC(=O)c2nnn(-c3nonc3N)c2CN(C)C2CCCCC2)cc1	-3%	?	-13	.	4%	-3%
COC(=O)c1cc(N/C(N)=N/c2nc(C)cc(C)n2)cc(C(=O)OC)c1	-2%	?	17	.	?	-6%
CCN1CCN(C(=O)c2ccc(N3CC4CC(C3)c3cccc(=O)n3C4)c([N+](=O)[O-])c2)CC1 (configuration not stated)	15%	6%	36	2%	4%	24%
CCOC(=O)c1c[nH]c2c([N+](=O)[O-])cc(OC)cc2c1=O	?	16µM*	1	2%	7.3µM*	-13%
Cc1ccc(S(=O)(=O)Cc2ccc(C(=O)N3CCC(C)CC3)cc2)cc1	-3%	?	i	-2%	?	-5%
CCc1nnc(SCc2nc(-c3cccc(Cl)c3)oc2C)c2cc3sc(C)cc3n12	.	?	.	.	-29%	.
COc1cc(-c2nnn(Cc3ccccc3C)n2)cc(OC)c1OC	0%	21µM*	-6	3%	?	-4%
Cc1nc2cc(C(=O)O)ccc2n1-c1ccc(C(C)C)cc1	.	-11%	.	.	2%	.
COC(=O)[C@H]1C[C@H](OC(=O)NCC2CCCCC2)[C@@]2(O)CN(S(=O)(=O)c3ccc(C)cc3)CC2[C@H]1C(=O)OC (some centres not stated)	?	?	?	.	?	1%
CCOC(=O)N1CCN(C(=O)CN(Cc2ccc(Cl)cc2)S(=O)(=O)c2ccc(C)cc2)CC1	2%	?	5	.	16µM*	-2%
CC(C)Cc1nnc(NC(=O)Cc2ccc([N+](=O)[O-])cc2)s1	0%	3%	6	0%	18%	-3%
Cc1ccc(-n2ncc3c(NC4CCCCC4)ncnc32)cc1	.	21µM*	.	.	?	.
Cc1oc(-c2ccccc2NC(=O)c2ccsc2)nc1CN(C)CC1CC=CCC1 (configuration not stated)	.	4%	.	.	-3%[9.04 µM]	.
Cc1ccccc1Oc1cc(NC(=O)Cn2cnc([N+](=O)[O-])c2)cc([N+](=O)[O-])c1	-21%	?	1	?	16µM*	-12%
O=S(=O)(Nc1nc(SCc2ccc(Cl)cc2)n[nH]1)c1ccc(F)cc1	?	?	-59*	-2%	?	?
CC(C)(C)c1ccc(S(=O)(=O)N2CCN(C(=O)C3=COCCO3)CC2)cc1	-2%	?	10	-8%	29µM*	-3%[9.24 µM]
Cc1cc(C)cc(Nc2sc(C(=O)c3ccccc3)c(N)c2S(=O)(=O)c2ccccc2)c1	.	?	.	.	-24%	.
C[C@@H]1CN([C@H](C)CO)S(=O)(=O)c2ccc(C#Cc3ccccc3F)cc2O[C@@H]1CN(C)C(=O)Cc1ccccc1	?	13µM*	?	.	15µM*	?
O=C(COc1ccc(Cl)cc1)NCCc1csc(-c2ccc(F)cc2)n1	.	15µM*	.	.	16µM*	.
COc1ccc(Nc2cc(C)c3ccccc3n2)cc1	-9%	?	-97*	0%	-29%	-16%
SMILES	HT1080 IDH1KD tx	TDP1 cell noCPT	IL-1B inflam inh	uPA surface inh	DT40 TDP1 CPT	HT1080-NT tox
COc1ccccc1/C=C/C=N\N1CCN(Cc2ccccc2Cl)CC1	10%	29µM*	-24	-3%	?	11%
CC(C)C1C(=O)N(Cc2cn(Cc3ccco3)nn2)CCS(=O)(=O)N1Cc1ccc(-c2ccc(F)nc2)cc1 (configuration not stated)	-1%	-20%	1	.	-8%	-6%
CCOC(=O)N1CCN(Cc2nc(N)nc(Nc3ccc(OC)cc3)n2)CC1	?	-15%	-12	.	-1%	5%
CCOC(=O)Cc1csc(SCC(=O)NC2CCCC2)n1	3%	-9%	15	5%	-6%	-1%
CCOC(=O)Cn1nnnc1CN(Cc1cccs1)Cc1cc2cc(C)cc(C)c2[nH]c1=O	-4%	15µM*	53	.	21µM*	10%
CCOc1ccc(NC(=O)COC(=O)c2cc(S(=O)(=O)N3CCCC3)ccc2C)cc1	-12%	?	-15	9%	21µM*	0%[9.24 µM]
O=C(Nc1ccc2c(c1)OCCO2)c1[nH]c(C(F)(F)F)nc1-c1ccccc1	?	?	41	.	?	?
COc1cccc(-n2c(SCC(N)=O)nnc2-c2ccncc2)c1	-1%	-10%	7	-6%	-22%	14%
COc1ccc(C(=O)Nc2ccc(Cl)c(S(=O)(=O)Nc3ccccc3OC)c2)cc1	?	?	-1	-10%	?	-3%
CCOC(=O)c1ccc2c(c1)N(Cc1cccc(C(F)(F)F)c1)C(=O)c1ccccc1S2(=O)=O	.	16µM*	.	.	?	.
Cc1c(NC(=O)C(C)OC(=O)/C=C/c2ccccc2)c(=O)n(-c2ccccc2)n1C (configuration not stated)	0%	2%	2	1%	1%	9%
CCOC(=O)c1cccc(NC(=O)CC(c2ccc(F)cc2)N2Cc3ccccc3C2=O)c1 (configuration not stated)	.	26µM*	.	.	?	.
COc1ccc(C2=Nc3ccccc3N(C(=O)c3ccc(C(F)(F)F)cc3)C2C(=O)NCc2ccccc2)cc1 (configuration not stated)	-4%	?	16	.	?	-10%
Cc1ccc(-n2c(N)cc(=O)nc2SCC(=O)NC2CCCCC2)cc1C	14%	5%	-1	16%	9%	4%
CC12CCC(C(=O)N(Cc3ccccc3)Cc3ccccc3)(OC1=O)C2(C)C (configuration not stated)	-14%	?	-2	9%	18µM*	-7%
COc1cc(CNc2ncnc3c2ncn3[C@H]2CN(Cc3ccc(-c4ccccc4)cc3)C[C@@H](CO)O2)cc(OC)c1OC	?	12µM*	0	.	8.2µM*	?
CCN(CC)C(=O)CSc1nnnn1-c1ccc(F)c(Cl)c1	5%	-17%	-2	12%	-21%	16%
